Measurements as given in PubChem BioAssay (NCATS).
Several values for one entry are separate records, joined by “and”; a condition that tells them apart may be missing. Identical values can stand only once. Results filed as inconclusive are left out. The source holds several records for some structures; these can differ, active in one and inactive in another. Activity calls are given as the source filed them. The call rests on the fitted dose curve; in most records, active means well fitted inhibition curve with a large enough effect; inconclusive means small, poorly fitted or top-dose-only effect; inactive means flat fitted curve, though single readings scatter.

Columns and labels:
PC49 = test: qHTS profiling for inhibitors of Plasmodium falciparum proliferation (AID 504749); conditions: P. falciparum in erythrocytes, SYBR Green DNA, 72 h; series mostly up to 28.7 µM
Outline: (§1)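 Each compound contacts P. falciparum-infected red blood cells for 72 h at 37 C; lysis buffer (Tris, EDTA, saponin, Triton X, SYBR Green I) is added and fluorescence measured next morning; values normalized to controls.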

SC27B = test: as above; conditions: P. falciparum in erythrocytes, SYBR Green DNA, 72 h; series mostly up to 28.7 µM
Outline: as §1

TAB109 = test: as above; conditions: P. falciparum in erythrocytes, SYBR Green DNA, 72 h; series mostly up to 28.7 µM
Outline: as §1

TAB113 = test: as above; conditions: P. falciparum in erythrocytes, SYBR Green DNA, 72 h; series mostly up to 28.7 µM
Outline: as §1

TAB165 = test: as above; conditions: P. falciparum in erythrocytes, SYBR Green DNA, 72 h; series mostly up to 28.7 µM
Outline: as §1

W2 = test: as above; conditions: P. falciparum in erythrocytes, SYBR Green DNA, 72 h; series mostly up to 28.7 µM
Outline: as §1

CRL-7250 = normal cell line; test: Cytotoxic Profiling of Annotated Libraries Using Quantitative High-Throughput Screening (AID 1296008); conditions: Five cell lines viability, CellTiter-Glo ATP luminescence, 48-72 h; max response: stronger effect = lower value; on max response: on the % scale 0 is the no-effect control and ±100 the full control effect
Outline: (§2)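 Cells exposed to compounds for 48 or 72 hr at 37 degrees Celsius. Viability read as ATP-coupled luminescence with CellTiter-Glo after 10 min at room temperature.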

HaCat [1] = test: as above; conditions: Five cell lines viability, CellTiter-Glo ATP luminescence, 48-72 h; max response: stronger effect = lower value
Outline: as §2

KB-3-1 = test: as above; conditions: Five cell lines viability, CellTiter-Glo ATP luminescence, 48-72 h; max response: stronger effect = lower value
Outline: as §2

NIH3T3 [2] = test: as above; conditions: Five cell lines viability, CellTiter-Glo ATP luminescence, 48-72 h; max response: stronger effect = lower value
Outline: as §2

HEK293T = test: qHTS assay to identify novel small-molecules to repurpose for Merkel cell carcinoma treatment (AID 1296009); conditions: MCC and control cell lines, CellTiter-Glo viability, 72 h; at 44.8 µM (top of the series) unless noted
Outline: (§3)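 Dose-response viability screen; 72 hr exposure at 37 degree celsius; CellTiter-Glo added, 10 min room temperature, luminescence read; RLUs scaled between no-cell and DMSO wells.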

MCC-13 = test: as above; conditions: MCC and control cell lines, CellTiter-Glo viability, 72 h; series mostly up to 46 µM
Outline: as §3

MCC-26 = test: as above; conditions: MCC and control cell lines, CellTiter-Glo viability, 72 h; series mostly up to 46 µM
Outline: as §3

MKL-1 = test: as above; conditions: MCC and control cell lines, CellTiter-Glo viability, 72 h; series mostly up to 46 µM
Outline: as §3

MKL-2 = test: as above; conditions: MCC and control cell lines, CellTiter-Glo viability, 72 h; series mostly up to 46 µM
Outline: as §3

NIH3T3 [3] = test: as above; conditions: MCC and control cell lines, CellTiter-Glo viability, 72 h; at 44.8 µM (top of the series) unless noted
Outline: as §3

UISO = test: as above; conditions: MCC and control cell lines, CellTiter-Glo viability, 72 h; series mostly up to 46 µM
Outline: as §3

WaGa = test: as above; conditions: MCC and control cell lines, CellTiter-Glo viability, 72 h; series mostly up to 46 µM
Outline: as §3

HACAT [4] = test: as above; conditions: MCC and control cell lines, CellTiter-Glo viability, 72 h; at 44.8 µM (top of the series) unless noted
Outline: as §3

HEK293 = test: Cytotoxic Profiling of Annotated Libraries Using Quantitative High-Throughput Screening (AID 1296008); conditions: Five cell lines viability, CellTiter-Glo ATP luminescence, 48-72 h; max response: stronger effect = lower value; on max response: on the % scale 0 is the no-effect control and ±100 the full control effect
Outline: as §2
Further: nearly all actives have a fitted effect of over 60% in size.
Potency means the concentration at half of the fitted maximal effect.

C#CCN[C@@H]1CCc2ccccc21
inactive: Potency (PC49) | Potency (SC27B) | Potency (TAB109) | Potency (TAB113) | Potency (TAB165) | Potency (W2) | max response (CRL-7250) -10.3% and 4.11% | max response (HaCat [1]) 0.653% | max response (KB-3-1) -4.71% | max response (NIH3T3 [2]) 1.77% | outcome (NIH3T3 [2]) | outcome (HEK293T) | Potency (MCC-13) | Potency (MCC-26) | Potency (MKL-1) | Potency (MKL-2) | outcome (NIH3T3 [3]) | Potency (UISO) | Potency (WaGa)

CN(C)CCc1c[nH]c2ccc(CS(=O)(=O)N3CCCC3)cc12
inactive: Potency (PC49) | Potency (SC27B) | Potency (TAB109) | Potency (TAB113) | Potency (TAB165) | Potency (W2) | max response (CRL-7250) -0.155% and 1.13% | max response (HaCat [1]) -24.1% | outcome (HaCat [1]) | max response (KB-3-1) 10.6% and 7.32% | max response (NIH3T3 [2]) -1.45% and -5.53% | outcome (HACAT [4]) | Potency (MCC-13) | Potency (MCC-26) | Potency (MKL-1) | Potency (MKL-2) | Potency (UISO) | Potency (WaGa)

C[C@@H]1C[C@H]2[C@@H]3CCC4=CC(=O)C=C[C@]4(C)[C@@]3(Cl)[C@@H](O)C[C@]2(C)[C@@]1(OC(=O)c1ccco1)C(=O)CCl
inactive: max response (CRL-7250) -41.7% | max response (HaCat [1]) -15.9% | max response (KB-3-1) 4.51% and 5.24% | Potency (MCC-13)
active: Potency (MKL-1) 16.6 µM | Potency (MKL-2) 29.9 µM and 18.7 µM | Potency (UISO) 20.9 µM | Potency (WaGa) 16.6 µM

CN1CCN(c2c(F)cc3c(=O)c(C(=O)O)cn(CCF)c3c2F)CC1
inactive: Potency (PC49) | Potency (SC27B) | Potency (TAB109) | Potency (TAB113) | Potency (TAB165) | Potency (W2)

CNC(=O)c1cc(Oc2ccc(NC(=O)Nc3ccc(Cl)c(C(F)(F)F)c3)cc2)ccn1
active: Potency (PC49) 8.91 µM | Potency (SC27B) 5.01 µM | Potency (TAB113) 11.2 µM | Potency (TAB165) 5.62 µM | Potency (W2) 15.1 µM | Potency (HEK293) 7.43 µM and 5.8 µM | Potency (KB-3-1) 14.8 µM and 6.51 µM | Potency (NIH3T3 [2]) 23.5 µM | Potency (WaGa) 23.7 µM
inactive: max response (HaCat [1]) -11.7% and -12.9% | Potency (MCC-13) | Potency (MCC-26)

CCCc1nc(C)c2c(=O)[nH]c(-c3cc(S(=O)(=O)N4CCN(CC)CC4)ccc3OCC)nn12
inactive: Potency (TAB109) | Potency (TAB113)

COc1ncnc(NS(=O)(=O)c2ccc(N)cc2)c1OC
active: Potency (HEK293) 3.32 µM | Potency (NIH3T3 [2]) 16.6 µM
inactive: Potency (PC49) | Potency (SC27B) | Potency (TAB109) | Potency (TAB113) | Potency (TAB165) | Potency (W2) | outcome (HEK293) | max response (HaCat [1]) -20.7% | outcome (HaCat [1]) | max response (KB-3-1) -15% and 8.7% | max response (NIH3T3 [2]) -17.7% | outcome (HACAT [4]) | outcome (HEK293T) | Potency (MCC-13) | Potency (MKL-1) | Potency (MKL-2) | Potency (UISO) | Potency (WaGa)

COc1cc2ncnc(Nc3cccc(Cl)c3)c2cc1OC
inactive: max response (NIH3T3 [2]) -25% | Potency (MCC-13) | Potency (MCC-26) | Potency (MKL-1) | Potency (MKL-2)
active: Potency (CRL-7250) 0.187 µM | Potency (HaCat [1]) 16.6 nM and 1.46 µM | Potency (KB-3-1) 16.6 µM | Potency (NIH3T3 [2]) 2.09 µM

CC(C)(C)C(=O)OCOP(=O)(COCCn1cnc2c(N)ncnc21)OCOC(=O)C(C)(C)C
inactive: Potency (PC49) | Potency (SC27B)

CCN(CC)CC#CCOC(=O)C(O)(c1ccccc1)C1CCCCC1 (stereo not drawn)
inactive: outcome (CRL-7250) | outcome (HaCat [1]) | max response (KB-3-1) 11.1% and 9.45% | outcome (NIH3T3 [2]) | outcome (HACAT [4]) | Potency (MCC-13) | Potency (MCC-26) | Potency (MKL-1) | Potency (MKL-2) | outcome (NIH3T3 [3]) | Potency (UISO) | Potency (WaGa)

Cc1ncc([N+](=O)[O-])n1CCO
inactive: Potency (PC49) | Potency (SC27B) | Potency (TAB109) | Potency (TAB113) | Potency (TAB165) | Potency (W2)

Nc1ccc(S(=O)(=O)Nc2ccccn2)cc1
inactive: Potency (PC49) | Potency (SC27B) | Potency (TAB109) | Potency (TAB113) | Potency (TAB165) | Potency (W2) | outcome (HACAT [4]) | outcome (HEK293T) | Potency (MCC-13) | Potency (MCC-26) | Potency (MKL-1) | Potency (MKL-2) | outcome (NIH3T3 [3]) | Potency (UISO) | Potency (WaGa)

N=C(N)c1ccc(OCCCCCOc2ccc(C(=N)N)cc2)cc1
active: Potency (PC49) 0.708 µM | Potency (SC27B) 1.12 µM | Potency (TAB109) 1.58 µM | Potency (TAB113) 1.41 µM | Potency (TAB165) 0.501 µM | Potency (W2) 0.478 µM

Cc1nnc(NS(=O)(=O)c2ccc(N)cc2)s1
inactive: Potency (PC49) | Potency (SC27B) | Potency (TAB109) | Potency (TAB113) | Potency (TAB165) | Potency (W2)

O[C@@H](CNC[C@H](O)[C@H]1CCc2cc(F)ccc2O1)[C@@H]1CCc2cc(F)ccc2O1
inactive: Potency (MCC-13) | Potency (MCC-26) | Potency (WaGa)
active: Potency (KB-3-1) 20.9 µM | Potency (MKL-2) 26.4 µM | Potency (UISO) 23.7 µM

O=C(O)c1ccc(-n2nc(-c3ccccc3O)nc2-c2ccccc2O)cc1
active: Potency (WaGa) 16.8 µM
inactive: max response (HaCat [1]) 2.92% | outcome (HaCat [1]) | outcome (HACAT [4]) | Potency (MCC-13) | Potency (MCC-26)
